Source: PubChem BioAssay
Most compounds without a hit are left out; they make up all but 20% or so of the library.
Cycloheximide cs – Cycloheximide Counterscreen for Small Molecule Inhibitors of Shiga Toxin. cell reporter, cycloheximide protein synthesis inhibition counterscreen. max response, %. actives 12% (n = 300,000). AID 2314, 2010; in the data active means max response mostly above about 13%, no sharp cut-off; inactive means mostly below about 14%; further: read at 38.3 µM for the half of the compounds with a filed dose; 0% is about no effect
Shiga toxin inh – A qHTS for Small Molecule Inhibitors of Shiga Toxin | Vero cells, Shiga toxin protein synthesis inhibition reporter | inhibition, % at 38.7 µM | actives 9.2% (n = 290,000) | AID 2315, 2010; in the data active means inhibition mostly above about 28%, no sharp cut-off; inactive means mostly below about 43%; further: 0% is about no effect
Pf growth 96h – Primary qHTS for delayed death inhibitors of the malarial parasite plastid, 96 hour incubation. P. falciparum luciferase reporter growth, 96 h. Potency, µM (top dose mostly 28.7 µM), for inactives: at the highest dose activity change, negative = inhibition, usual class: inhibitors. actives 6.9% (n = 320,000). AID 504834, 2011; further: potency means the concentration at half of the fitted maximal effect; on the % scale 0 is the no-effect control and ±100 the full control effect
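Delayed-death screen, second-generation endpoint: infected erythrocytes, 2% hematocrit, 0.05% parasitemia final; 96 hours at 37 C, 5% CO2; luciferase detection reagent; luminescence decrease equals reduced growth.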
Pf growth 48h – Primary qHTS for delayed death inhibitors of the malarial parasite plastid, 48 hour incubation. P. falciparum luciferase growth in erythrocytes, 48 h. Potency, µM (doses to about 28.7 µM), for inactives: at the highest dose activity change, negative = inhibition, usual class: inhibitors. actives 5.9% (n = 310,000). AID 504832, 2011; further: potency means the concentration at half of the fitted maximal effect; on the % scale 0 is the no-effect control and ±100 the full control effect
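First compound was added to culture medium, then infected red cells at 0.1% parasitemia and 2% hematocrit (final). After incubation at 37 C under 5% CO2, luciferase detection reagent was dispensed and light output recorded.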
HCMV antiviral – qHTS Assay for inhibitors of the human cytomegalovirus (HCMV) | activity change, negative = inhibition, % at 57.5 µM | actives 4.5% (n = 410,000) | AID 1259415, 2018 | HFF cells, HCMV-luciferase reporter, 72 h; active compounds read low; in the data active means activity change below about -60%; inconclusive means no clear call, values can overlap the other calls; inactive means above about -39%; further: on the % scale 0 is the no-effect control and ±100 the full control effect
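HFF cells seeded 16 h at 37C, treated with compounds, infected with luciferase-reporter HCMV at MOI 1 PFU/cell; luciferase read at 72 h post infection, normalized to buffer-only and Salinomycin controls.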
Starred values were filed as active, the others as inactive; ? = inconclusive; / = no result shown; + = active, no number; [ ] = another dose, or the depositor's remark. Unless noted, the call rests on the fitted dose curve; in most records, active means well fitted inhibition curve with a large enough effect; inconclusive means small, poorly fitted or top-dose-only effect, or another doubt; inactive means no such curve, though single readings can be large or run the other way.

SMILES	Cycloheximide cs	Shiga toxin inh	Pf growth 96h	Pf growth 48h	HCMV antiviral
COc1cc(C(CCN2CCCC2)c2c(OC)cc(OC)c3c(-c4ccccc4)cc(=O)oc23)cc(OC)c1OC (stereo not given)	-12	-14	1.9µM*	2.3µM*	70
O=C(Cc1c(F)cccc1Cl)Nc1cc(S(=O)(=O)N2CCOCC2)ccc1N1CCOCC1	/	/	-8%	?	11
COc1ccc(C(=O)NNC(=S)NC(=O)c2ccc(OC)cc2)cc1	5	/	9.3µM*	-9%	-92*
CCC[C@@H](/C=C/C(=O)OC(C)(C)C)NC(=O)C(F)(F)F	/	/	/	/	21
Cc1cccc(NC(=O)c2cc(S(=O)(=O)NCc3ccco3)ccc2F)c1C	47*	63*	2%	-14%	-32
COC(=O)C1=C(c2ccc(OCc3ccccc3)cc2)C[C@@H]2CC[C@H]1N2C(=O)NCc1ccc(N(C)C)cc1	/	/	9.3µM*	?	-12
Nc1nc(SCC(=O)Nc2cccc(F)c2)n[nH]1	/	/	/	/	-100*
COc1ccc(Cl)cc1S(=O)(=O)N(C)CC(=O)N1CCCC1	-2	-7	5.9µM*	5%	-9
CCN1CCN(c2ccc(S(=O)(=O)N3CCCCC3)cc2NC(=O)COc2ccc(F)cc2Cl)CC1	-3	-8	?	7.4µM*	-9
Cc1cc(CN(C)C(=O)CC2C(=O)NCCN2Cc2ccc(F)c(F)c2)on1 (stereo not given)	-2	1	24%	5%	4
Cc1ccc(S(=O)(=O)c2nnn3c2nc(N2CCCC(C)C2)c2cc(Cl)ccc23)cc1C (stereo not given)	/	/	/	/	9
Cc1ccccc1-c1nc(SCC(=O)NCc2ccc(F)cc2)c2c(=O)n(C)c(=O)n(C)c2n1	/	/	/	/	-6
COc1ccc(CC(=O)Oc2ccc(F)cc2)cc1	1	-1	-6%	10%	11
O=C(O)c1ccc(S(=O)(=O)N(CCc2ccccc2)Cc2ccc(Cl)cc2)cc1	-1	/	-15%	-6%	33
Cn1c(N2C(=O)CC(Cc3ccccc3)C2=O)nc2ccccc21 (stereo not given)	-2	19	1.7µM*	11%	-5
Cc1cc(NC(=O)c2c(F)cccc2Cl)n(-c2nc3ccccc3[nH]2)n1	0	-12	/	10µM*	?
CCCN1CCC(NC(=O)Nc2cc(Cl)ccc2OC)CC1	-1	-20	4%	3%	9
CCCNCC1C(Oc2ccc(Cl)cc2)C(=O)N1c1ccccc1C (stereo not given)	-1	-15	7%	10µM*	-27
CCCCC(=O)Nc1cc(C(=O)NCCc2ccccc2)ccc1Cl	18*	17	86%	88%	18
O=C1OCc2cc(-c3ccccc3F)ccc21	/	/	/	/	-11
CCOC(=O)C1=C(Nc2ccccc2)CC(C)(O)C(C(=O)OCC)C1c1ccccc1 (stereo not given)	-3	-3	?	?	15
O=C(NCc1ccc(F)cc1)C(c1cccnc1)N(C(=O)c1csnn1)c1ccccc1 (stereo not given)	-4	-7	10µM*	-26%	3
CSc1nc2nc3c(cc2c(=O)[nH]1)C(O)Oc1ccc(C)cc1-3 (stereo not given)	-3	-10	?	1.3µM*	-5
Cc1cccc(C(=O)Nc2ccccc2SCC2CSc3nc4ccccc4c(=O)n32)c1 (stereo not given)	3	7	-26%	?	-75*
Cc1cc(N2CCN(C)CC2)nc2ccc(NC(=O)Nc3cccc(Cl)c3)cc12	/	/	/	/	-99*
SMILES	Cycloheximide cs	Shiga toxin inh	Pf growth 96h	Pf growth 48h	HCMV antiviral
CC(=O)NC(c1ccccc1)c1nc(/C=C/c2ccccc2)cs1 (stereo not given)	/	/	/	/	-7
Cc1ccc(C(=O)Oc2csc(=S)n2C(=O)c2ccc(C)cc2)cc1	11	-15	/	-1%	-62*
COc1ccccc1NC(=O)c1ccc2[nH]c(C)cc(=O)c2c1	/	/	/	/	19
COc1ccccc1N1CCN(C(=O)c2cccs2)CC1	-3	-9	?	5%	-25
CCCCS(=O)(=O)/C=C\C=C/S(=O)(=O)CCCC	-9	-26	?	9.3µM*	/
O=C1c2ccccc2S(=O)(=O)N1CC1CC(c2ccccc2)=NO1 (stereo not given)	44*	89*	11%	37%	44
COc1ccc(NC(=O)Nc2cccc([N+](=O)[O-])c2)cc1Cl	30*	27	26%	6.6µM*	-100*
CCOC(=O)c1c(NC(=O)/C=C/c2ccc(OCC)cc2)sc2c1CCC2	/	/	/	/	24
COCCn1c(-c2ccc(OC)cc2)cnc1SCC(=O)Nc1ccc(OC)cc1OC	-1	-9	-2%	?	-2
CCCCc1cc(-c2n[nH]c(=S)o2)c2ccccc2n1	-5	-7	-1%	?	-32
O=C(CSc1ccccc1)Nc1nnc(COc2ccc(Cl)cc2)s1	65*	61*	52%	1%	-22
Cc1ccc(N=C(NOC(=O)c2ccccc2)c2nonc2N)c(C)c1	-4	-5	5.9µM*	?	-32
N/C(=N\OC(=O)c1ccc(=O)n(Cc2ccccc2)c1)c1ccccn1	30*	63*	?	13µM*	0
COC(=O)C[C@H]1C=C[C@@H](NC(=O)c2ccncc2)[C@@H](CO)O1	/	/	/	/	-14
CCCCn1c(SCc2ccc(Cl)cc2)nc2c1c(=O)[nH]c(=O)n2C	0	0	2%	6.6µM*	34
CCOC(=O)c1ccc2c(c1)nc(SCC(=O)c1ccco1)n2CC	26	41	34%	?	120
Cc1ccc(S(=O)(=O)N2CCC(=O)CC2)cc1	-2	6	15%	1%	45
CCOC(=O)c1ccc(N/C=C/C(=O)c2ccco2)cc1	40*	66*	97%	/	127
Cc1ccc(C(=O)NCCNS(=O)(=O)c2ccccc2[N+](=O)[O-])cc1	3	/	-1%	?	44
CC(=O)c1ccccc1C(=O)N1CCCC(CNC(=O)c2ccccc2Cl)C1 (stereo not given)	27*	32	?	16%	-1
CCN(CC)S(=O)(=O)c1ccc(OC)c(NC(=O)c2cc([N+](=O)[O-])ccc2N2CCOCC2)c1	/	/	/	/	-38
COC(=O)CSc1nc2cc(OC)ccc2cc1C#N	53*	68*	/	200%	36
COc1cccc(-c2nnc(-c3ccco3)o2)c1	60*	+	222%	292%	11
Cc1cc(NC(=O)N2CC=C(c3c[nH]c4ccccc34)CC2)ccc1Br	/	/	/	/	0
Cc1ccc(NC(=O)C2CCN(S(=O)(=O)c3ccc4c(c3)NC(=O)CO4)CC2)cc1	4	-6	13µM*	?	?
Cc1ccc(CNC(=O)c2ccc3c(=O)n(-c4ccccc4)c(=O)[nH]c3c2)cc1	/	/	/	/	3
O=C(Cn1nnc(-c2ccc(S(=O)(=O)N3CCCC3)cc2)n1)Nc1ccccc1-n1cccc1	-4	-13	?	9.3µM*	-17
